In PubChem BioAssay (NCI):
About 79,000 compounds went through this panel and 15% of them were active in at least one assay; those are over-represented in the sample as a whole. A number with no mark means an inactive call. The source made the active and inactive calls. No stated cut-off is given here; in the data, active means growth inhibition above about 70%; inactive means the rest.

What was measured:
[1] = NCI Yeast Anticancer Drug Screen. Data for the rad50 strain (AID 155);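 further: 0% = growth of vehicle-only cultures of the same strain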; conditions: S. cerevisiae rad50 strain growth inhibition; at 50.0 µM; active compounds read high
Procedure, shortened: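 Growth of the mutant yeast was measured after compound exposure and referenced to vehicle-treated cultures.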

[2] = NCI Yeast Anticancer Drug Screen. Data for the mec2-1 strain (AID 157); conditions: S. cerevisiae mec2-1 strain, at 50.0 µM, active compounds read high
Procedure, shortened: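 Each compound was tested on mec2-1 yeast, a strain altered in DNA damage repair or cell cycle control. Growth inhibition is reported relative to vehicle.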

[3] = NCI Yeast Anticancer Drug Screen. Data for the sgs1 mgt1 strain (AID 161);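 further: 0% = growth of cultures given vehicle only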; conditions: S. cerevisiae sgs1 mgt1 strain, at 50.0 µM, active compounds read high
Procedure, shortened: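 Mutant yeast exposed to compound; growth scored against vehicle-only wells.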

[4] = NCI Yeast Anticancer Drug Screen. Data for the cln2 rad14 strain (AID 165);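 further: 0% = growth equal to vehicle treated cultures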; conditions: S. cerevisiae cln2 rad14 strain, at 50.0 µM, active compounds read high
Procedure, shortened: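 Test compounds were added to cln2 rad14 yeast cultures; inhibition of growth was then determined by comparison with vehicle treatment.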

[5] = NCI Yeast Anticancer Drug Screen. Data for the bub3 strain (AID 167); conditions: S. cerevisiae bub3 mutant strain, at 50.0 µM, active compounds read high
Procedure, shortened: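 Whole-cell yeast assay. The mutant strain was incubated with compounds, and growth inhibition was determined by comparison with vehicle-treated cells.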

[6] = NCI Yeast Anticancer Drug Screen. Data for the mlh1 rad18 strain (AID 175); conditions: S. cerevisiae mlh1 rad18 strain growth inhibition; at 50.0 µM; active compounds read high
Procedure, shortened: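 Inhibition values reflect reduced growth of mutant yeast versus vehicle-treated controls following compound exposure; the mutations affect DNA damage repair.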

Row | SMILES | growth inhibition [1] | growth inhibition [2] | growth inhibition [3] | growth inhibition [4] | growth inhibition [5] | growth inhibition [6]
1 | Nc1nc(N)nc(CCCCc2nc(N)nc(N)n2)n1 | -28.1% | -16% | -14.3% | -15.7% | -59.5% | -21.5%
2 | N#C/C(=C\c1ccc[nH]1)C(=O)c1ccccc1 | -5.7% | -11.8% | -18.9% | 16.5% | 1.15% | -28.6%
3 | CC12CC3CC(C)(C1)CC(CN=C(N)CS)(C3)C2 | 98.9% (active) | 99.5% (active) | 99.5% (active) | 99.2% (active) | 99.2% (active) | 99.3% (active)
4 | CC12CCC3C(CCC4CC(OC5CCCCO5)CCC43C)C1CC/C2=C/C#N (stereo not drawn) | 29.4% | -7.5% | 10.1% | 10.3% | 1.75% | -2.65%
5 | CCCCCCCCCCCC(=O)N(C)CCS(=O)(=O)O | 6.2% | -28.8% | 4.55% | 13.1% | -20.6% | 8.45%
6 | C[n+]1ccccc1/C=C/c1cccc([N+](=O)[O-])c1 | -17.6% | -2.7% | -1.3% | -28.8% | 7.8% | 1.9%
7 | O=C1c2ccccc2CC12Cc1cc3c(cc1C2=O)CCC3 (stereo not drawn) | 5.05% | -16.9% | -17.2% | 25.5% | 44.4% | 18.9%
8 | NS(=O)(=O)c1cc(C(=O)O)c(O)c2ccccc12 | 9.85% | 3.3% | 1.15% | -23.8% | 6.6% | 15.6%
9 | Cc1cc(Cl)c(Cl)cc1NC(=O)c1c(Br)c(Br)c(Br)c(Br)c1C(=O)O | 0.7% | 11.4% | 8% | -16.1% | -3.2% | 28.4%
10 | NC(=O)C12OC1(Cl)CCCC2(Cl)Cl (stereo not drawn) | 1.05% | -27.9% | 8.5% | 9.05% | 18% | 18.2%
11 | COc1cc2c(oc(=O)c3c4occc4cc(OC)c23)c2cccc(O)c12 | -31.6% | -47% | -37.2% | -13.6% | -24.8% | -56.2%
12 | O=[N+]([O-])c1ccccc1N=Nc1c(O)[nH]c2c(Cl)cc(Cl)cc12 | -25.9% | -35.6% | -31.9% | -16.2% | -45.4% | -47.4%
13 | CCc1cccc(CC)c1Nc1nc(C)nc2c1cnn2C | -3.55% | -1.85% | 5.55% | -40.1% | 5.35% | 3.95%
14 | Cc1cc2ccccc2n1CC(=O)N1CCCC1 | -14.8% | -28.6% | -23.6% | 0.8% | 15.9% | -11.8%
15 | C/C(=N\N=P(c1ccccc1)(c1ccccc1)c1ccccc1)c1ccccc1 | 5.15% | -6.5% | 9.35% | -1.4% | 2.6% | -14.3%
16 | Clc1ccc(N=CNc2ccc(Cl)cc2)cc1 | -10.2% | -2.85% | -6.55% | -14.2% | 43.2% | -2.35%
17 | CCCCCCCCCCCCCCCCc1c(C)ncn(C)c1=O | -13.9% | 2% | 5.4% | -8.15% | -9.2% | -49%
18 | CN1C=C([N+](=O)[O-])C(N2CCOCC2)C1N1CCOCC1 (stereo not drawn) | 3.1% | 0.65% | -3.5% | 3.1% | -26.6% | 20.9%
19 | O=C(N/N=C/c1ccc(Br)cc1)N/N=C/c1ccc(Br)cc1 | -13.5% | -15.7% | -6.45% | 11.4% | -5.05% | -12.8%

Row | SMILES | growth inhibition [1] | growth inhibition [2] | growth inhibition [3] | growth inhibition [4] | growth inhibition [5] | growth inhibition [6]
20 | CCCN(CCC)C1=Nc2ccccc2-n2cnnc2C1 | -22.4% | 3.45% | -25.6% | 3.1% | -2.25% | -11.4%
21 | CCOC(=O)C(=[N+]=[N-])C(=O)c1cc2ccccc2oc1=O | -19.2% | 6.85% | 13.6% | -0.55% | -13.7% | 22.2%
22 | C=C(C)CC1(C)C(=O)CCC1O (stereo not drawn) | -13.7% | -15.8% | 3.9% | -30.8% | 6.1% | 6.25%
23 | CC(C)CCC[C@@H](C)[C@H]1CC[C@H]2[C@@H]3CC=C4C[C@@H]([n+]5ccccc5)CC[C@]4(C)[C@H]3CC[C@]12C | -2.45% | -9.8% | 0.95% | 8.15% | -14.1% | -7.55%
24 | Cc1cc(C)c(C#N)c(N)n1 | -0.8% | -12.8% | -14.3% | -17.9% | 7.7% | -14.9%
25 | O=C1CN(CCCCl)CC(=O)N2Cc3ccccc3CN12 | -9.05% | 5.3% | -15.7% | -10.1% | -3.7% | -20.1%
26 | CC(C)C(=O)NCCc1ccccc1 | 0% | 0.45% | -3.15% | -26.6% | -0.45% | 2.95%
27 | O=C(O)COc1ccc2ccccc2c1 | -15.4% | 3.55% | -22.9% | -14.8% | 4.15% | 2.1%
28 | C#CCNCCCn1c(=O)nc2n(-c3ccccc3)c3ccccc3nc-2c1=O | 56% | 19.2% | 27.1% | 29.4% | 0.55% | 43%
29 | OC1c2ccccc2C(O)c2c1ccc1c2CN(Cc2ccccc2)CC1 (stereo not drawn) | 5.05% | 8.25% | 1.95% | 15.1% | 1.3% | 33.2%
30 | COc1ccc2c(c1)C(N)=C(c1ccccc1OC)C2=O | -8.45% | 3.9% | 4.95% | -8.15% | -7.4% | -38.5%
31 | Nc1nc2nc3c(nc2c(=O)[nH]1)CN(c1ccc(C(=O)O)cc1)C3=O | 19.4% | 5.6% | -5.05% | -7.45% | 14.7% | 11.4%
32 | O=C(C[n+]1ccccc1)c1ccc([N+](=O)[O-])cc1 | -3.35% | -2.2% | -4.45% | -30.1% | -6.7% | 38.7%
33 | NC(CC1C(=O)Nc2ccccc21)C(=O)O (stereo not drawn) | -32.5% | -14.9% | -11.3% | -60.6% | -0.8% | -8.9%
34 | N=c1nnc2ccc(Cl)cc2n1O | 64.5% | 4.7% | 15.6% | 9.65% | -1.85% | -5.25%
35 | CCOC(=O)CNC(N)=O | 33.6% | 15.3% | -19.5% | 19.4% | 23.8% | 5.2%
36 | C=C1OC(c2ccccc2NC)=NC12CCCCC2 | -11.6% | -51.5% | -9.9% | -2.65% | -14.8% | -11.2%
37 | CCCCCCC(C)Cl (stereo not drawn) | 18.9% | -6.05% | 15.8% | 23.7% | 5.9% | 1.05%
38 | COc1cc2c[n+](C)c3c4ccccc4ccc3c2cc1OC | 40.4% | 55.2% | 18.9% | 2.75% | 22.2% | 38.5%
